# Experimental data published in the supplement of paper PMC3545927.
# This is one part of the list. How many sequences the whole screen found active is unknown.
# Molecular target: furin, P09958
# Experiment: furin cleavage Z-score vs untreated control; higher = more cleavage, active = 3.5 or more, inactive = 1 or less, 8 variable residues between constant flanks
# Procedure, shortened: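 Sequencing of released DNA, tagged with adapters by PCR, gave read counts used as abundance. That DNA was freed when purified furin cut N-terminally bead-bound 8-mer peptides fused to a cDNA oligonucleotide, in 0.01 ml reactions at 1:10 enzyme:substrate in 50 mM HEPES pH 7.5 with CaCl2 and NaCl, lasting 7.5, 15 or 30 min. The cleavage Z-score was the lowess-adjusted log count versus furin-free reactions, scaled by median absolute deviation.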
# Sequence of furin, P09958 (P09958 whole entry): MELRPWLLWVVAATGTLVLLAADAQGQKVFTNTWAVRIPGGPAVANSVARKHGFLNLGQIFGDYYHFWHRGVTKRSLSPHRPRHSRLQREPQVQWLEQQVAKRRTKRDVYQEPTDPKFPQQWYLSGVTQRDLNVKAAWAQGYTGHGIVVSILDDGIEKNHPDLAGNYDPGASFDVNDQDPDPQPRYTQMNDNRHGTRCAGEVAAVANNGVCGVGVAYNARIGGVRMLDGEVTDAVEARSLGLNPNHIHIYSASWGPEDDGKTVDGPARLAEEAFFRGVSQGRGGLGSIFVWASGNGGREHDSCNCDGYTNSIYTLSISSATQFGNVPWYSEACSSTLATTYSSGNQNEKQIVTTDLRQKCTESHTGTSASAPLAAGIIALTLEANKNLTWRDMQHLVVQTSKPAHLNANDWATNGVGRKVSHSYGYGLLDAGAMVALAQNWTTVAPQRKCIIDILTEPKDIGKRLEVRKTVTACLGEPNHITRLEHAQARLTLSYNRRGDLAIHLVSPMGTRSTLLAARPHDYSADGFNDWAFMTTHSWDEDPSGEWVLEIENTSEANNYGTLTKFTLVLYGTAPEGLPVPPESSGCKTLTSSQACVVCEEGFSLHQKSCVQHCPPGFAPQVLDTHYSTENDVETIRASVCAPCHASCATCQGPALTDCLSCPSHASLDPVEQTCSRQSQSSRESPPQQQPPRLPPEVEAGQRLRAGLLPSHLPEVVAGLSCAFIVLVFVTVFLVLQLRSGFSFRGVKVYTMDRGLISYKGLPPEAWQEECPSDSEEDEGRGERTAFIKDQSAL
Sequence,furin cleavage Z-score (7.5 min),furin cleavage Z-score (15 min),furin cleavage Z-score (30 min)
CADHMEECSQAGNASASA [HC1815],-0.251 (inactive),-0.239 (inactive),-0.816 (inactive)
CACRAAGLQDAGNASASA [HC1522],-0.902 (inactive),-1.39 (inactive),-1.09 (inactive)
CASTLCSAHLAGNASASA [HC2505],0.374 (inactive),0.0643 (inactive),-1.17 (inactive)
CARPRRQGEVAGNASASA [FS-3023],0.519 (inactive),0.202 (inactive),0.396 (inactive)
CARIFRHSSVAGNASASA [FS-2949],1.97,0.695 (inactive),1.03
CAWYELTPAEAGNASASA [HC924],-1.27 (inactive),-1.36 (inactive),1.04
CARDLRGLAEAGNASASA [FS-2904],-1.94 (inactive),0.23 (inactive),0.275 (inactive)
CARPRRSEKQAGNASASA [FS-1965],3.36,4.62 (active),3.66 (active)
CARPRRGIIFAGNASASA [FS-3021],1.06,1.16,5.75 (active)
CARIFRSSDFAGNASASA [FS-2030],0.78 (inactive),-0.809 (inactive),0.131 (inactive)
CARIFRSIKQAGNASASA [FS-2148],0.0894 (inactive),2.91,5.31 (active)
CARDRRSPAEAGNASASA [FS-3152],10.2 (active),8.19 (active),8.7 (active)
CAAARALAHGAGNASASA [HC234],0.0166 (inactive),-0.81 (inactive),0.0305 (inactive)
CAEVPCHRPTAGNASASA [HC2418],0.387 (inactive),-0.0389 (inactive),0.307 (inactive)
CASTSCSAHLAGNASASA [HC2517],0.382 (inactive),1.16,0.668 (inactive)
CAAEITGHVKAGNASASA [HC1177],0.655 (inactive),2.37,0.185 (inactive)
CARPRRPASPAGNASASA [FS-2581],0.54 (inactive),-0.0908 (inactive),-2 (inactive)
CADARRSPDQAGNASASA [FS-2627],-0.496 (inactive),-1.36 (inactive),-0.54 (inactive)
CARPRRSTSPAGNASASA [FS-3026],10.5 (active),9.5 (active),8.81 (active)
CARPRRSSTQAGNASASA [FS-3025],6.4 (active),8.65 (active),6.89 (active)
CARDRRQATEAGNASASA [FS-1692],3.4,4.98 (active),3.64 (active)
CARDLAVAVEAGNASASA [HC643],1.07,-0.796 (inactive),1.14
CARPRRGSTAAGNASASA [FS-2743],0.592 (inactive),0.93 (inactive),0.391 (inactive)
CARPRRRYYPAGNASASA [FS-1763],0.0891 (inactive),0.798 (inactive),-1.17 (inactive)
CARPRRSPAQAGNASASA [FS-1764],9.55 (active),11 (active),8.87 (active)
CAEVPCHRPHAGNASASA [HC2415],0.403 (inactive),-0.336 (inactive),0.894 (inactive)
CAADAILHTPAGNASASA [HC269],0.255 (inactive),-1.84 (inactive),-0.719 (inactive)
